Results filed as inconclusive are left out. Calls of active or inactive are those of the source. Unless noted, calls follow the shape of the dose curve; as a rule, active = well fitted curve in the direction sought with a large enough effect in the repeat runs; inconclusive = weak or mixed curves; inactive = no such curve, though single readings can be large; an effect the other way counts as inactive or inconclusive.
Columns and labels:
[1] = molecular target: Thyrotropin receptor (Homo sapiens) (UniProt P16473); experiment: qHTS assay to identify small molecule antagonists of the thyroid stimulating hormone receptor (TSHR) signaling pathway (AID 1259385; calls by dose curve; also: nearly all actives have a fitted effect of over 20% in size)
Summary of the method: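 TSHR-HEK293 cells were plated and held 18 h at 37C/5% CO2, then given compound plus Ro20-1724 and stimulated with TSH at 1.5 ng/mL final. After 30 min at room temperature, cAMP was detected with cAMP-d2/anti-cAMP-cryptate (1 h) by fluorescence.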

[2] = qHTS assay to identify small molecule agonists of the estrogen receptor alpha (ER-alpha) signaling pathway in the presence of an antagonist - cell viability counter screen (AID 1259386);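 also: series mostly up to about 92 µM; cells exposed to compounds for 22 h at 37 °C before the viability read; nearly all actives have a fitted effect of over 30% in size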
Summary of the method: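 Cell viability in VM7Luc4E2 cells (endogenous full-length ER-alpha) measured by CellTiter-Fluor fluorescence in the same wells as the luciferase screen. Cells pre-cultured 5 days in charcoal-stripped serum, then treated 22 h with compounds at 15 concentrations plus 10.0nM ICI-182,780.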

[3] = molecular target: Progesterone receptor (Homo sapiens) (UniProt P06401); experiment: qHTS assay to identify small molecule agonists of the progesterone receptor (PR) signaling pathway (AID 1346784; calls by dose curve; also: nearly all actives have a fitted effect of over 30% in size)
Summary of the method: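 PR-UAS-bla HEK 293T cells (beta-lactamase reporter under UAS) in 2% charcoal-stripped FBS, dosed with 23 nL compound after 6 hr, incubated 16hr at 37C. LiveBLAzer B/G FRET substrate added, fluorescence read after 2 hours.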

[4] = molecular target: Progesterone receptor (Homo sapiens) (UniProt P06401); experiment: qHTS assay to identify small molecule antagonists of the progesterone receptor (PR) signaling pathway (AID 1346795; active = well fitted inhibition curve with a large enough effect in the signal ratio in the repeat runs, not every such curve was filed as active; the % refers to the signal ratio)
Summary of the method: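 PR-UAS-bla HEK293T cells with beta-lactamase reporter under UAS control, in 2% charcoal-stripped FBS, treated with compounds plus 1 nM promegestone (R5020, final) for 16 hr at 37C. Read-out: FRET beta-lactamase substrate fluorescence after 2 hr at room temperature.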

[5] = qHTS assay to identify small molecule antagonists of the progesterone receptor (PR) signaling pathway - cell viability counter screen (AID 1346798); also: series mostly up to about 92 µM; nearly all actives have a fitted effect of over 50% in size
Summary of the method: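 PR-UAS-bla HEK293T cells, 3,000/well in 2% charcoal-stripped FBS medium, dosed with compounds plus R5020 agonist and incubated 16 h at 37C. Viability then measured in the same wells by CellTiter-Glo luminescence after 30 min at RT.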

[6] = qHTS assay to identify small molecule agonists of the progesterone receptor (PR) signaling pathway - cell viability counter screen (AID 1346799; calls by dose curve; also: nearly all actives have a fitted effect of over 45% in size)
Summary of the method: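 Counter screen in the PR-UAS-bla HEK293T wells (2% charcoal-stripped FBS, 16 h compound exposure at 37 C) after the bla read. CellTiter-Glo added, 30 min at room temperature, luminescence read as cell viability.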

[7] = qHTS assay to identify small molecule antagonists of the TGF-beta/Smad signaling pathway - cell viability counter screen (AID 1346824); also: nearly all actives have a fitted effect of over 50% in size
Summary of the method: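 SBE-bla HEK 293T cells were plated overnight at 37 C, then given compounds in DMSO plus TGF-beta1 (added as 0.25 ng/mL solution) for 5 hr. After the bla read, CellTiter-Glo was added to the same wells and luminescence read after 30 min at room temperature.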

[8] = qHTS assay to identify small molecule agonists of the TGF-beta/Smad signaling pathway - cell viability counter screen (AID 1346829); also: top concentration of the series differs between compounds; nearly all actives have a fitted effect of over 45% in size
Summary of the method: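 Compound-treated SBE-bla HEK 293T cells (5 hr, 37 C) were assessed for viability with CellTiter-Glo in parallel with the reporter read.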

[9] = qHTS assay to identify small molecule agonists of the TGF-beta/Smad signaling pathway (AID 1346859; active = well fitted activation curve with a large enough effect in the signal ratio in the repeat runs, not every such curve was filed as active; the % refers to the signal ratio; also: series mostly up to about 77 µM)
Summary of the method: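 SBE-bla HEK293T cells plated overnight, then compound exposure for 5 h at 37 C. Beta-lactamase reporter read with LiveBLAzer B/G FRET substrate after 2 h at room temperature, fluorescence at 405 nm excitation, 460/530 nm emission.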

[10] = molecular target: Thyrotropin-releasing hormone receptor (Homo sapiens) (UniProt P34981); experiment: qHTS assay to identify small molecule antagonists of the thyrotropin-releasing hormone receptor (TRHR) signaling pathway (AID 1346877; active = well fitted inhibition curve with a large enough effect in the repeat runs, not every such curve was filed as active; also: series mostly up to about 51 µM)
Summary of the method: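 TRHR-expressing HEK293 cells loaded with calcium dye for 2 h at 37 C; compounds pre-incubated 5 min at room temperature before TRH challenge at 1 nM final. Intracellular calcium fluorescence read kinetically for 3 min; 15 concentrations in triplicate.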

[11] = molecular target: Thyrotropin-releasing hormone receptor (Homo sapiens) (UniProt P34981); experiment: qHTS assay to identify small molecule agonists of the thyrotropin-releasing hormone receptor (TRHR) signaling pathway (AID 1346891; calls by dose curve; also: series mostly up to about 58 µM)
Summary of the method: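 HEK293 cells expressing TRHR plated 18 h at 37 C/5% CO2, calcium dye-loaded 2 h at 37 C, then compound added (agonist mode); kinetic calcium fluorescence read 3 min at 1 s intervals; 15 concentrations in triplicate.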

[12] = Caspase-3/7 induction in HepG2 cells by small molecules, qHTS assay (AID 1346978); also: nearly all actives have a fitted effect of over 15% in size
Summary of the method: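 Wild-type HepG2 cells (2,000/well) were settled 5 h at 37 C, 5% CO2, then exposed to compounds in DMSO for 17 h. Caspase-3/7 activity was read by luminescence 30 min after adding Caspase-Glo 3/7 reagent at room temperature.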

[13] = Caspase-3/7 induction in CHO-K1 cells by small molecules, qHTS cell viability counter screen (AID 1346979); also: nearly all actives have a fitted effect of over 35% in size
Summary of the method: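 Wild-type CHO-K1 cells (1,500/well) treated with compound after 5 h plating; after 16 h at 37C, viability read as CellTiter-Fluor fluorescence following 1 h reagent incubation, in the same wells as the caspase read.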

[14] = Caspase-3/7 induction in CHO-K1 cells by small molecules, qHTS assay (AID 1346980); also: nearly all actives have a fitted effect of over 15% in size
Summary of the method: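 Wild-type cells were seeded at 1,500 per well and settled 5 hr at 37 C, 5% CO2, then exposed to DMSO-dissolved compounds for 17 hr. Caspase-Glo 3/7 reagent was added, and luminescence was read after 30min at room temperature.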

[15] = Caspase-3/7 induction in HepG2 cells by small molecules, qHTS cell viability counter screen (AID 1346981); also: series mostly up to about 92 µM; nearly all actives have a fitted effect of over 30% in size
Summary of the method: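 Wild-type HepG2 cells, 2,000/well, settled 5 hr at 37 C, 5% CO2 before compound addition. Viability read by CellTiter-Fluor fluorescence, reagent added after 16 hr compound exposure, then 1 hr at 37C, in the same wells as the caspase read.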

[16] = molecular target: Nuclear receptor subfamily 1 group I member 2 (Homo sapiens) (UniProt O75469); experiment: Human pregnane X receptor (PXR) small molecule agonists, qHTS assay (AID 1346982); also: nearly all actives have a fitted effect of over 35% in size
Summary of the method: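 PXR-Luc HepG2 reporter cells (CYP3A4-driven luciferase) in 5% charcoal-stripped FBS medium, plated 5 h before compound addition, then treated 24 h at 37C. Luciferase read by ONE-Glo luminescence after 30 min at room temperature.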

[17] = molecular target: Nuclear receptor subfamily 1 group I member 2 (Rattus norvegicus) (UniProt Q9R1A7); experiment: Rat pregnane X receptor (rPXR) activation by small molecules, qHTS assay (AID 1346983); details: rPXR luciferase reporter cells, One-Glo luminescence, 24 h; max activation: hits give high values; also: nearly all actives have a fitted effect of over 20% in size
Summary of the method: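 Cell-based rPXR luciferase reporter assay, 2,000 cells per well, rested 5hr at 37 C before compound addition in DMSO, then 24 hr at 37 C. One-Glo reagent was added and luminescence read after 30 min at room temperature.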

[18] = molecular target: Nuclear receptor subfamily 1 group I member 2 (Homo sapiens) (UniProt O75469); experiment: CYP3A4 induction through human pregnane X receptor (PXR) by small molecules, qHTS assay (AID 1346984); also: nearly all actives have a fitted effect of over 40% in size
Summary of the method: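 DPX-2 HepG2 cells carrying a PXR response element and CYP3A4-promoter luciferase construct, treated with compounds 24 hr at 37C. Then P450-Glo CYP3A4 Luciferin-IPA substrate (3uM final) for 3 hr at 37C, One-Glo added, luminescence read.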

[19] = molecular target: Nuclear receptor subfamily 1 group I member 2 (Homo sapiens) (UniProt O75469); experiment: Human pregnane X receptor (PXR) activation by small molecules, qHTS assay (AID 1346985); also: nearly all actives have a fitted effect of over 40% in size
Summary of the method: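 DPX-2 cells (HepG2 co-transfected with a PXR response element and a CYP3A4-promoter luciferase construct) were seeded at 2,000 per well, rested 5 hr at 37C, then exposed to DMSO-dissolved compounds for 24 hr. Activation was read as luciferase luminescence.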

[20] = Human pregnane X receptor (PXR) small molecule agonists, qHTS cell viability counter screen (AID 1346977); also: nearly all actives have a fitted effect of over 50% in size
Summary of the method: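 PXR-Luc HepG2 cells (2,000/well, 5% charcoal-stripped FBS) preincubated 5 hr, then exposed to compounds 24 hr at 37 C. Viability read in the same wells by CellTiter-Fluor fluorescence, reagent added at 23 hr, 1 hr incubation.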
% is scaled to controls: 0 for no effect and ±100 for the full control effect.

Thyrotropin receptor (Homo sapiens), sequence (P16473 whole entry, looked up): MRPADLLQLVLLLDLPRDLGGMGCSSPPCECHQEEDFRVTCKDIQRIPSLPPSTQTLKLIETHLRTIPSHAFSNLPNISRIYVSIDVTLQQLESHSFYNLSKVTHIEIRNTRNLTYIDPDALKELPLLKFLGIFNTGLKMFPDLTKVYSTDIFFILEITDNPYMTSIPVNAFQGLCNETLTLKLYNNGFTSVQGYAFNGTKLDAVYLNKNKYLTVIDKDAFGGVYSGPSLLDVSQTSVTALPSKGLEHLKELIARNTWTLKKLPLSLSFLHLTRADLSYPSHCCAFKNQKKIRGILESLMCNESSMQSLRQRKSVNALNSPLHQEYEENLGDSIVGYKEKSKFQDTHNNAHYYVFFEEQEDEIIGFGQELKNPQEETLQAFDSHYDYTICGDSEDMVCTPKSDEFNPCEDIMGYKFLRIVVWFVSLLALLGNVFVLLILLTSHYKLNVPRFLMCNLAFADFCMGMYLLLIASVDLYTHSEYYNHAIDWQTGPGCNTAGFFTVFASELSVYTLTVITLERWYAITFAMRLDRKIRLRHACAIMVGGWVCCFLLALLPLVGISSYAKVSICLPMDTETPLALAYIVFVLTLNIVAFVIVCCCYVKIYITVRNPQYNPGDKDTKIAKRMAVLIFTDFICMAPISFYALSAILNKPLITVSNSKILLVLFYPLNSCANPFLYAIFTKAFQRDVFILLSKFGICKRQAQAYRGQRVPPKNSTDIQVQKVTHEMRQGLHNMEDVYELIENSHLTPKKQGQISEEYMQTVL
Nuclear receptor subfamily 1 group I member 2 (Homo sapiens), sequence (O75469 whole entry, looked up): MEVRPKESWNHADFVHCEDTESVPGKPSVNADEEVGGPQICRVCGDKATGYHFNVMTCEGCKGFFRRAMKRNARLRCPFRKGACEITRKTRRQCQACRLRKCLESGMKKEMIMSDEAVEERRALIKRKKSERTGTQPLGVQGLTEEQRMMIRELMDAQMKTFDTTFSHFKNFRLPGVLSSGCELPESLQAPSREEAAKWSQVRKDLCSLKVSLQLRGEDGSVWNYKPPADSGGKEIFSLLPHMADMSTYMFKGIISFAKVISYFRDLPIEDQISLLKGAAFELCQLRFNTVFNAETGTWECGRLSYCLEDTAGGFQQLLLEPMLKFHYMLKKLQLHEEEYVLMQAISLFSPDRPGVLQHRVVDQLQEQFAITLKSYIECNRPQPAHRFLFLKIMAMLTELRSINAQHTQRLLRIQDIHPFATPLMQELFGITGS
Progesterone receptor (Homo sapiens), sequence (P06401 whole entry, looked up): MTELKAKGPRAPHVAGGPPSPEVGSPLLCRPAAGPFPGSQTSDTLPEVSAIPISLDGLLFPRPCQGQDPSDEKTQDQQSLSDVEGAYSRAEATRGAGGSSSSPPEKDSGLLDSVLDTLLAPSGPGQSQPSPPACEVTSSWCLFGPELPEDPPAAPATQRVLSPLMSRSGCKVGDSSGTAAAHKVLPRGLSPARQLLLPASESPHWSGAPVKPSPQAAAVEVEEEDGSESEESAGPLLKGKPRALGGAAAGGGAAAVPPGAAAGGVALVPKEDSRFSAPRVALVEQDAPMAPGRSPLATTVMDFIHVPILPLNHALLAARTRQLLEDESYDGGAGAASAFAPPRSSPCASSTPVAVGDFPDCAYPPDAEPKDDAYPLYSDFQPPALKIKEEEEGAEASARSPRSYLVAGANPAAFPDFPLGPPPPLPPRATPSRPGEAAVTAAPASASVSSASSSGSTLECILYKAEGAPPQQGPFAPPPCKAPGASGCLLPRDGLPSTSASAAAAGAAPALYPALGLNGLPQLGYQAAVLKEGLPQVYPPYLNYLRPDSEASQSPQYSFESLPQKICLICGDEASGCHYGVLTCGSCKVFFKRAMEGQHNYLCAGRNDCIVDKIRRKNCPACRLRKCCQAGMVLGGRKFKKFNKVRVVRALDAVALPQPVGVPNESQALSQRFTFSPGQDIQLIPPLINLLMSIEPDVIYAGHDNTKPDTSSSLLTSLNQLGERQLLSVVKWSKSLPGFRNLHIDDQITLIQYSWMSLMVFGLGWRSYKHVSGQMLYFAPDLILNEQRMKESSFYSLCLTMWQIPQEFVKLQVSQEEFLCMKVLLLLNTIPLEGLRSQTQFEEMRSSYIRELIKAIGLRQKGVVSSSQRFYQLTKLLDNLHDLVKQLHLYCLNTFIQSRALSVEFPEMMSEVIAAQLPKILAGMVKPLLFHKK
Thyrotropin-releasing hormone receptor (Homo sapiens), sequence (P34981 whole entry, looked up): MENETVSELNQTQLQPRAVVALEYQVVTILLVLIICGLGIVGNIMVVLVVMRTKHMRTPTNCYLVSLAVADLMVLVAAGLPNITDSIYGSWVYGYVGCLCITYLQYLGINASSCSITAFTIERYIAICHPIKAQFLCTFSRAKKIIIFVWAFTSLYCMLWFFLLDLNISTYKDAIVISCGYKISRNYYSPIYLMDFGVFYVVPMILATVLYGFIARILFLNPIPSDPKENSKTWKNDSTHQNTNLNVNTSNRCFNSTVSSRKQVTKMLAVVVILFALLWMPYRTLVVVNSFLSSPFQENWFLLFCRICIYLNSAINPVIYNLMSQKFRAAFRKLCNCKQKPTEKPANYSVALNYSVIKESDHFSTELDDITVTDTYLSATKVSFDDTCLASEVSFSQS
Nuclear receptor subfamily 1 group I member 2 (Rattus norvegicus), sequence (Q9R1A7 whole entry, looked up): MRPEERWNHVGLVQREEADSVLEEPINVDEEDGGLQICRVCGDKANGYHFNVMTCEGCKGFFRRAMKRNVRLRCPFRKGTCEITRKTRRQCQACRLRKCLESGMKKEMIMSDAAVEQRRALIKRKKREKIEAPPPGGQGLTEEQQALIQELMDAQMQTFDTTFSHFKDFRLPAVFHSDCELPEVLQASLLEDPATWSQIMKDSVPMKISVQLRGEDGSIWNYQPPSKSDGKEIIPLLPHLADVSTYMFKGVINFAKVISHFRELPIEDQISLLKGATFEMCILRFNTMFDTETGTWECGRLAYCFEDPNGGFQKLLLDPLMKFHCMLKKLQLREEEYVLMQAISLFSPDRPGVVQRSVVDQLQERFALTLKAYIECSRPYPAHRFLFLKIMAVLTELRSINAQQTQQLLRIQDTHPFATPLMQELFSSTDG

CC(C)[C@H](N)C(=O)OCCOCn1cnc2c(=O)[nH]c(N)nc21
inactive: Potency [1] | outcome [2] | Potency [3] | Potency [4] | Potency [5] | Potency [6] | outcome [7] | outcome [8] | outcome [9] | outcome [10] | outcome [11] | outcome [12] | Potency [13] | outcome [14] | outcome [15] | Potency [16] | max activation [17] -4.04% | Potency [18] | Potency [19]

CO
inactive: Potency [1] | outcome [2] | Potency [3] | Potency [4] | Potency [5] | Potency [6] | outcome [7] | outcome [8] | outcome [9] | outcome [10] | outcome [11] | Potency [20] | outcome [12] | outcome [14] | outcome [15] | max activation [17] -1.84%

C=C(C)C(=O)OCCCCCCCCCCCCCCCCCC
inactive: activity change, negative = inhibition [1] 0.559% [at 19 µM] | activity change, negative = cytotoxicity [2] -3.47% [at 19 µM] | activation [3] 1.29% [at 19 µM] | activity change, negative = inhibition [4] -2.15% [at 18.9 µM] | activity change, negative = cytotoxicity [5] 16.4% [at 18.9 µM] | activity change, negative = cytotoxicity [6] 3.91% [at 19 µM] | viability change, negative = cytotoxic [7] 11% [at 15.8 µM] | activity change, negative = cytotoxicity [8] 16.7% [at 15.8 µM] | activation [9] 6.67% [at 15.8 µM] | activation [11] -0.148% [at 11.8 µM] | activity change, negative = cytotoxicity [20] -1.38% [at 19 µM] | caspase activation [12] -1.69% [at 19 µM] | activity change, negative = cytotoxicity [13] -0.104% [at 19 µM] | caspase-3/7 activation [14] 0.453% [at 19 µM] | activity change, negative = cytotoxicity [15] -0.0917% [at 19 µM] | activation [16] -0.119% [at 19 µM]

CCO[Si](CCCN=C=O)(OCC)OCC
inactive: Potency [1] | outcome [2] | Potency [3] | Potency [4] | Potency [5] | Potency [6] | outcome [7] | outcome [8] | outcome [9] | outcome [10] | outcome [11] | outcome [12] | Potency [13] | outcome [14] | outcome [15] | Potency [16]

CCCc1ccccc1O
inactive: Potency [1] | outcome [2] | Potency [3] | Potency [4] | Potency [5] | Potency [6] | outcome [7] | outcome [8] | outcome [9] | outcome [10] | outcome [11] | outcome [12] | Potency [13] | outcome [14] | Potency [16]

CCN(CC)S(=O)(=O)c1ccc(C(=O)O)cc1
inactive: Potency [1] | outcome [2] | Potency [3] | Potency [4] | Potency [5] | Potency [6] | outcome [7] | outcome [8] | outcome [9] | outcome [11] | Potency [20] | outcome [12] | Potency [13] | outcome [14] | outcome [15] | Potency [16] | max activation [17] -1.28% | Potency [18] | Potency [19]

COc1ccc(COC=O)cc1
inactive: Potency [1] | outcome [2] | Potency [3] | Potency [4] | Potency [5] | Potency [6] | outcome [7] | outcome [8] | outcome [9] | outcome [10] | outcome [11] | Potency [20] | outcome [12] | outcome [14] | outcome [15] | Potency [16]

CC(C)CCCCCCN
inactive: Potency [1] | outcome [2] | Potency [3] | Potency [4] | Potency [5] | Potency [6] | outcome [7] | outcome [8] | outcome [9] | outcome [10] | outcome [11] | outcome [12] | Potency [13] | outcome [14] | outcome [15] | Potency [16]

From PubChem BioAssay (Tox21)
